# Assay results: PubChem BioAssay (Tox21)
# Values without a mark were called inactive. Records with an inconclusive call do not appear. Entries that show only a call come without a potency. Activity calls are given as the source filed them. Unless noted, the call rests on the fitted dose curve; in most records, active means well fitted curve in the direction sought with a large enough effect in the repeat runs; inconclusive means weak or mixed curves; inactive means no such curve, though single readings can be large; an effect the other way counts as inactive or inconclusive.
# Experiments:
# [1] = molecular target: Thyrotropin receptor (Homo sapiens) (UniProt P16473); experiment: qHTS assay to identify small molecule antagonists of the thyroid stimulating hormone receptor (TSHR) signaling pathway (AID 1259385; calls by dose curve; further: nearly all actives have a fitted effect of over 20% in size)
# Sequence of Thyrotropin receptor (Homo sapiens) (P16473 whole entry, looked up): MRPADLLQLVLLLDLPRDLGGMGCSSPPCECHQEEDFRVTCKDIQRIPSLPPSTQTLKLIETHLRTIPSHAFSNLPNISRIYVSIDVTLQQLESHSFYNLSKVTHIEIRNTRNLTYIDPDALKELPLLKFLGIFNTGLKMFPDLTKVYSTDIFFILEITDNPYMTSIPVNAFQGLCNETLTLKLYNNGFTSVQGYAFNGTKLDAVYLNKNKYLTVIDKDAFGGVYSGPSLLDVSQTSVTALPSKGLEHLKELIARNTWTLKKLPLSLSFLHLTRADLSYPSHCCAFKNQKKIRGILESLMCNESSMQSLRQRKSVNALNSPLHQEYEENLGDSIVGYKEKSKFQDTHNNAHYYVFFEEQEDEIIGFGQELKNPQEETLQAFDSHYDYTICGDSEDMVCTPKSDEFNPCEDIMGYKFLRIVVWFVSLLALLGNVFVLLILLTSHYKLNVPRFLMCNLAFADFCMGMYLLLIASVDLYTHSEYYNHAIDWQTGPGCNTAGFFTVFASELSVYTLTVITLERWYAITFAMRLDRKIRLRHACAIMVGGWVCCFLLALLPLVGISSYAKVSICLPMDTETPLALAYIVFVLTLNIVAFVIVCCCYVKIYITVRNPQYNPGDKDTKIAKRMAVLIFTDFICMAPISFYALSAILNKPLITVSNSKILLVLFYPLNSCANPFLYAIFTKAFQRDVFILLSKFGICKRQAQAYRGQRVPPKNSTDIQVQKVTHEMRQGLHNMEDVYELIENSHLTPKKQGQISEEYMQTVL
# Summary of the method: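 TSHR-HEK293 cells were plated and held 18 h at 37C/5% CO2, then given compound plus Ro20-1724 and stimulated with TSH at 1.5 ng/mL final. After 30 min at room temperature, cAMP was detected with cAMP-d2/anti-cAMP-cryptate (1 h) by fluorescence.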
# [2] = molecular target: Progesterone receptor (Homo sapiens) (UniProt P06401); experiment: qHTS assay to identify small molecule agonists of the progesterone receptor (PR) signaling pathway (AID 1346784; calls by dose curve; further: nearly all actives have a fitted effect of over 30% in size; further: potency means the concentration at half of the fitted maximal effect)
# Sequence of Progesterone receptor (Homo sapiens) (P06401 whole entry, looked up): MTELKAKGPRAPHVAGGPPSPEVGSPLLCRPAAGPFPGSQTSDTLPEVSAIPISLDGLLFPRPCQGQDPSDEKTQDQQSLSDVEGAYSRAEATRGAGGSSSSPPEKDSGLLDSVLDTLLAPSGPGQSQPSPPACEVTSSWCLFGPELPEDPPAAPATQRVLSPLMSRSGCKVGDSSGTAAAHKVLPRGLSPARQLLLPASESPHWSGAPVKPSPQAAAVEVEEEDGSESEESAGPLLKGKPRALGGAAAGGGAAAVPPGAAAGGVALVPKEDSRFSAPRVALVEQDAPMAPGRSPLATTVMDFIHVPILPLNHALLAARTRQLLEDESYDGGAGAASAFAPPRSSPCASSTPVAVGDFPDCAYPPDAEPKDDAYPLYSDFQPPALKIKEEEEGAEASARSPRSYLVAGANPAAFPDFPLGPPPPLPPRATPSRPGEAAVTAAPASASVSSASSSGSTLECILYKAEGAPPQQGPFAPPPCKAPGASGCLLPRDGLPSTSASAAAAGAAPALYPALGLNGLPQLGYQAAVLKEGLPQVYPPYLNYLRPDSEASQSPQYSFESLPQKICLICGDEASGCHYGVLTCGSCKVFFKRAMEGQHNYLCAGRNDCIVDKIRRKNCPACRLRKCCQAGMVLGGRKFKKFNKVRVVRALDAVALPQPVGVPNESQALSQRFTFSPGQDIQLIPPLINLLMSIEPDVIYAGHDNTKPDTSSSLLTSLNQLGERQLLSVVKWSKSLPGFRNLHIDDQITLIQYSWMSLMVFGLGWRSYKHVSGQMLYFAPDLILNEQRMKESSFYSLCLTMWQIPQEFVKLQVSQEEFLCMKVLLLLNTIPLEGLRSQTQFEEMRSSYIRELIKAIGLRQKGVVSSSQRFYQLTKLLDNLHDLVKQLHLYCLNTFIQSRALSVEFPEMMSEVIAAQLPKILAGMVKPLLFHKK
# Summary of the method: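 PR-UAS-bla HEK 293T cells carrying a UAS-driven beta-lactamase reporter were seeded in medium with 2% charcoal-stripped FBS, preincubated 6 hr at 37C, then exposed to compounds in DMSO for 16 hr; agonism was read by LiveBLAzer B/G FRET fluorescence.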
# [3] = molecular target: Progesterone receptor (Homo sapiens) (UniProt P06401); experiment: qHTS assay to identify small molecule antagonists of the progesterone receptor (PR) signaling pathway (AID 1346795; active means well fitted inhibition curve with a large enough effect in the signal ratio in the repeat runs, not every such curve was filed as active; the % refers to the signal ratio)
# Summary of the method: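 PR-UAS-bla HEK293T cells carrying a UAS-driven beta-lactamase reporter were plated in medium with 2% charcoal-stripped FBS and rested 6 hr at 37C. Compounds were added with 1 nM R5020 (final) for 16 hr, then FRET substrate loaded 2 hr at room temperature.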
# [4] = qHTS assay to identify small molecule antagonists of the progesterone receptor (PR) signaling pathway - cell viability counter screen (AID 1346798); further: series mostly up to about 92 µM; nearly all actives have a fitted effect of over 50% in size
# Summary of the method: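 PR-UAS-bla HEK293T cells in medium with 2% charcoal-stripped FBS were treated with compounds plus R5020 for 16 hr at 37C. Cell viability was then read by CellTiter-Glo luminescence after 30 min at room temperature in the same wells.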
# [5] = qHTS assay to identify small molecule agonists of the progesterone receptor (PR) signaling pathway - cell viability counter screen (AID 1346799; calls by dose curve; further: nearly all actives have a fitted effect of over 45% in size; further: potency means the concentration at half of the fitted maximal effect)
# Summary of the method: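 PR-UAS-bla HEK293T cells, 3,000 per well in medium with 2% charcoal-stripped FBS, were preincubated 6 hr at 37C, then exposed to compounds for 16 hr; viability was read as CellTiter-Glo luminescence after 30 min at room temperature.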
# [6] = qHTS assay to identify small molecule antagonists of the TGF-beta/Smad signaling pathway - cell viability counter screen (AID 1346824); further: nearly all actives have a fitted effect of over 50% in size
# Summary of the method: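 SBE-bla HEK 293T cells were plated overnight at 37 C, then given compounds in DMSO plus TGF-beta1 (added as 0.25 ng/mL solution) for 5 hr. After the bla read, CellTiter-Glo was added to the same wells and luminescence read after 30 min at room temperature.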
# [7] = qHTS assay to identify small molecule agonists of the TGF-beta/Smad signaling pathway - cell viability counter screen (AID 1346829); further: top concentration of the series differs between compounds; nearly all actives have a fitted effect of over 45% in size
# Summary of the method: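 Compound-treated SBE-bla HEK 293T cells (5 hr, 37 C) were assessed for viability with CellTiter-Glo in parallel with the reporter read.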
# [8] = qHTS assay to identify small molecule agonists of the TGF-beta/Smad signaling pathway (AID 1346859; active means well fitted activation curve with a large enough effect in the signal ratio in the repeat runs, not every such curve was filed as active; the % refers to the signal ratio; further: series mostly up to about 77 µM)
# Summary of the method: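 HEK 293T cells stably carrying a beta-lactamase reporter driven by the Smad binding element were seeded overnight, exposed to DMSO-dissolved compounds for 5 hr at 37 C, 5% CO2, then loaded with FRET substrate for 2 hr at room temperature.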
# [9] = qHTS assay to identify small molecule agonists of the estrogen receptor alpha (ER-alpha) signaling pathway in the presence of an antagonist - cell viability counter screen (AID 1259386);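 further: series mostly up to about 92 µM; cells exposed to compounds for 22 h at 37 °C before the viability read; nearly all actives have a fitted effect of over 30% in size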
# Summary of the method: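 Cell viability in VM7Luc4E2 cells (endogenous full-length ER-alpha) measured by CellTiter-Fluor fluorescence in the same wells as the luciferase screen. Cells pre-cultured 5 days in charcoal-stripped serum, then treated 22 h with compounds at 15 concentrations plus 10.0nM ICI-182,780.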
# [10] = molecular target: Thyrotropin-releasing hormone receptor (Homo sapiens) (UniProt P34981); experiment: qHTS assay to identify small molecule antagonists of the thyrotropin-releasing hormone receptor (TRHR) signaling pathway (AID 1346877; active means well fitted inhibition curve with a large enough effect in the repeat runs, not every such curve was filed as active; further: series mostly up to about 51 µM)
# Sequence of Thyrotropin-releasing hormone receptor (Homo sapiens) (P34981 whole entry, looked up): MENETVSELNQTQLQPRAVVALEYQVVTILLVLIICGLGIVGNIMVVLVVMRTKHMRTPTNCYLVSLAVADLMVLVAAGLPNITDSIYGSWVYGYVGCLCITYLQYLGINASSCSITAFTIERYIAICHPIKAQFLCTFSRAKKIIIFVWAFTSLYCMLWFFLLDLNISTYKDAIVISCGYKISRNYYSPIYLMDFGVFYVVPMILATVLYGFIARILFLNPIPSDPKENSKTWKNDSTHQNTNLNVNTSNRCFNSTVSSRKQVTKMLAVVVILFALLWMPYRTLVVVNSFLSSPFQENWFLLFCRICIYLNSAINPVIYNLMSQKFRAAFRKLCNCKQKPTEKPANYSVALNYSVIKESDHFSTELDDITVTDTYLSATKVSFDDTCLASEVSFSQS
# Summary of the method: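 TRHR-expressing HEK293 cells loaded with calcium dye for 2 h at 37 C; compounds pre-incubated 5 min at room temperature before TRH challenge at 1 nM final. Intracellular calcium fluorescence read kinetically for 3 min; 15 concentrations in triplicate.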
compound,measurement,setting,value
CC1=CC(=C(c2ccc(N)cc2)c2ccc(N)cc2)C=CC1=N,"activity change, negative = inhibition",[1],0.722% [at 8.39 µM]
same,Potency,[2],0.39 µM (active)
same,"activity change, negative = inhibition",[3],5.6% [at 8.39 µM]
same,"activity change, negative = cytotoxicity",[4],5.81% [at 8.39 µM]
same,"activity change, negative = cytotoxicity",[5],0% [at 8.39 µM]
same,"viability change, negative = cytotoxic",[6],12% [at 6.97 µM]
same,"activity change, negative = cytotoxicity",[7],4.82% [at 6.97 µM]
same,activation,[8],8.28% [at 6.97 µM]
Nc1cccc2c(=O)[nH][nH]c(=O)c12,Potency,[1],inactive
same,Potency,[9],inactive
same,Potency,[3],inactive
same,outcome,[6],inactive
same,outcome,[7],inactive
same,outcome,[8],inactive
O=C(NC1CCN(CCc2c[nH]c3ccccc23)CC1)c1ccccc1,Potency,[1],inactive
same,Potency,[2],inactive
same,Potency,[3],inactive
same,Potency,[4],inactive
same,Potency,[5],inactive
same,outcome,[7],inactive
same,outcome,[8],inactive
same,outcome,[10],inactive
[O-][n+]1ccc(Cl)cc1,Potency,[9],inactive
same,Potency,[2],inactive
same,Potency,[3],inactive
same,Potency,[4],inactive
same,Potency,[5],inactive
same,outcome,[6],inactive
same,outcome,[7],inactive
same,outcome,[8],inactive
CC(C(=O)O)c1ccc(/C=C2\CCCCC2=O)cc1 (stereo not drawn),Potency,[9],inactive
same,Potency,[2],inactive
same,Potency,[3],inactive
same,Potency,[4],inactive
same,Potency,[5],inactive
same,outcome,[6],inactive
same,outcome,[7],inactive
same,outcome,[8],inactive
Oc1ccc(CCNCCCCCCNCCc2ccccc2)cc1O,Potency,[1],inactive
same,Potency,[2],inactive
same,Potency,[3],inactive
same,Potency,[4],inactive
same,Potency,[5],inactive
same,outcome,[7],inactive
same,outcome,[8],inactive
same,outcome,[10],inactive
CC(=O)c1cccnc1,Potency,[9],inactive
same,Potency,[2],inactive
same,Potency,[3],inactive
same,Potency,[4],inactive
same,Potency,[5],inactive
same,outcome,[6],inactive
same,outcome,[7],inactive
same,outcome,[8],inactive
CC(C)NC(=O)c1ccccc1N,Potency,[1],inactive
same,Potency,[9],inactive
same,outcome,[6],inactive
same,outcome,[7],inactive
same,outcome,[8],inactive
same,outcome,[10],inactive
Cc1c(Nc2ncccc2C(=O)O)cccc1C(F)(F)F,Potency,[1],inactive
same,Potency,[9],inactive
same,Potency,[3],inactive
same,outcome,[6],inactive
same,outcome,[7],inactive
same,outcome,[8],inactive
same,outcome,[10],inactive
Cc1ccc(Cl)c(OCC(O)CNC(C)(C)C)c1 (stereo not drawn),Potency,[9],inactive
same,Potency,[2],inactive
same,Potency,[3],inactive
same,Potency,[4],inactive
same,Potency,[5],inactive
same,outcome,[6],inactive
same,outcome,[7],inactive
same,outcome,[8],inactive
same,outcome,[10],inactive
SCCOCCOCCS,Potency,[9],inactive
same,Potency,[2],inactive
same,Potency,[3],inactive
same,Potency,[4],inactive
same,Potency,[5],inactive
same,outcome,[6],inactive
same,outcome,[7],inactive
same,outcome,[8],inactive
same,outcome,[10],inactive
CC(=O)c1ccc(Cl)c(Cl)c1Cl,Potency,[1],inactive
same,Potency,[9],inactive
same,Potency,[4],inactive
same,Potency,[5],inactive
same,outcome,[6],inactive
same,outcome,[7],inactive
same,outcome,[8],inactive
same,outcome,[10],inactive
CC1=C(C)C(=O)C(CCCCC#CCCCC#CCO)=C(C)C1=O,Potency,[1],inactive
same,Potency,[2],inactive
same,outcome,[6],inactive
same,outcome,[7],inactive
same,outcome,[8],inactive
same,outcome,[10],inactive
CC/C=C\CCO,Potency,[9],inactive
same,Potency,[2],inactive
same,Potency,[3],inactive
same,Potency,[4],inactive
same,Potency,[5],inactive
same,outcome,[6],inactive
same,outcome,[7],inactive
same,outcome,[8],inactive
same,outcome,[10],inactive
CCCCCCCCS,Potency,[9],inactive
same,Potency,[2],inactive
same,Potency,[3],inactive
same,Potency,[4],inactive
same,Potency,[5],inactive
same,outcome,[6],inactive
same,outcome,[7],inactive
same,outcome,[8],inactive
Cc1cccc(C)c1NC(=O)CN1CCCC1,Potency,[1],inactive
same,Potency,[9],inactive
same,Potency,[4],inactive
same,Potency,[5],inactive
same,outcome,[6],inactive
same,outcome,[7],inactive
O=C(O)c1ccc2cc(O)ccc2c1,Potency,[9],inactive
same,Potency,[2],inactive
same,Potency,[3],inactive
same,Potency,[4],inactive
same,Potency,[5],inactive
same,outcome,[6],inactive
same,outcome,[7],inactive
same,outcome,[8],inactive
same,outcome,[10],inactive
NC(=O)c1ccccc1C(N)=O,Potency,[1],inactive
same,Potency,[9],inactive
same,Potency,[3],inactive
same,Potency,[4],inactive
same,outcome,[6],inactive
same,outcome,[7],inactive
same,outcome,[8],inactive
same,outcome,[10],inactive
CNc1ccccc1,Potency,[9],inactive
same,Potency,[2],inactive
same,Potency,[3],inactive
same,Potency,[4],inactive
same,Potency,[5],inactive
same,outcome,[6],inactive
same,outcome,[7],inactive
same,outcome,[8],inactive
CCCc1ccc(OC)cc1,Potency,[9],inactive
same,Potency,[2],inactive
same,Potency,[4],inactive
same,outcome,[6],inactive
same,outcome,[7],inactive
same,outcome,[8],inactive
same,outcome,[10],inactive
O=C(Cl)c1cc(Cl)cc(Cl)c1,Potency,[9],inactive
same,Potency,[2],inactive
same,Potency,[3],inactive
same,Potency,[5],inactive
same,outcome,[6],inactive
same,outcome,[7],inactive
same,outcome,[10],inactive
CCOc1ccc(NC(C)=O)cc1N,Potency,[9],inactive
same,Potency,[2],inactive
same,Potency,[5],inactive
same,outcome,[6],inactive
same,outcome,[7],inactive
same,outcome,[8],inactive
Cc1nc2sccn2c(=O)c1CCN1CCC(=C(c2ccc(F)cc2)c2ccc(F)cc2)CC1,Potency,[9],inactive
same,Potency,[2],inactive
same,Potency,[4],inactive
same,Potency,[5],29.8 µM (active)
same,outcome,[6],inactive
same,outcome,[7],inactive
Cc1c(Cl)cccc1[N+](=O)[O-],Potency,[9],inactive
same,Potency,[2],inactive
same,Potency,[3],inactive
same,Potency,[4],inactive
same,Potency,[5],inactive
same,outcome,[7],inactive
same,outcome,[10],inactive
O=C(C1CCCCC1)N1CC(=O)N2CCCc3ccccc3C2C1 (stereo not drawn),Potency,[9],inactive
same,Potency,[2],inactive
same,Potency,[3],inactive
same,Potency,[4],inactive
same,Potency,[5],inactive
same,outcome,[6],inactive
same,outcome,[7],inactive
same,outcome,[10],inactive
C[C@]12CCC(=O)C=C1[C@@H]1C[C@@H]1[C@H]1[C@@H]3[C@@H]4C[C@@H]4[C@@]4(CCC(=O)O4)[C@@]3(C)CC[C@@H]12,Potency,[9],inactive
same,Potency,[4],inactive
same,outcome,[6],inactive
same,outcome,[7],inactive
same,outcome,[10],inactive
COc1cc(C)c(Cc2cnc(N)nc2N)cc1OC,Potency,[9],inactive
same,Potency,[2],inactive
same,Potency,[3],inactive
same,Potency,[4],inactive
same,outcome,[6],inactive
same,outcome,[7],inactive
same,outcome,[8],inactive
same,outcome,[10],inactive
COc1ccc(/C=C/c2cc(OC)cc(=O)o2)cc1,Potency,[9],inactive
same,Potency,[2],inactive
same,Potency,[3],inactive
same,outcome,[6],inactive
same,outcome,[7],inactive
same,outcome,[8],inactive
same,outcome,[10],inactive
